Laboratory results reported in PubChem BioAssay AID488975 (Johns Hopkins Ion Channel Center, 2010).
The campaign covered roughly 310,000 compounds. About 2,600 (0.84%) were called active.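 The calls were made as follows: active = B-score over 3 SD under the library average, and starting fluorescence ratio not unusually high; inactive = the rest.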 The entries come from a sample that favours actives as a whole.

These molecules were tested against High affinity choline transporter 1 (Homo sapiens) (UniProt Q9GZV3) (assay: inhibitors of human choline transporter CHT (AID 488975;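 as to B-score: choline stimulus applied at its EC90 after an EC20 pre-addition; B-score computed on integrated fluorescence ratio after choline addition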)). Settings: CHT-expressing cells, membrane potential dye, choline response, at 10 µM; stronger effect = lower value.
High affinity choline transporter 1 (Homo sapiens), sequence (Q9GZV3 whole entry, looked up): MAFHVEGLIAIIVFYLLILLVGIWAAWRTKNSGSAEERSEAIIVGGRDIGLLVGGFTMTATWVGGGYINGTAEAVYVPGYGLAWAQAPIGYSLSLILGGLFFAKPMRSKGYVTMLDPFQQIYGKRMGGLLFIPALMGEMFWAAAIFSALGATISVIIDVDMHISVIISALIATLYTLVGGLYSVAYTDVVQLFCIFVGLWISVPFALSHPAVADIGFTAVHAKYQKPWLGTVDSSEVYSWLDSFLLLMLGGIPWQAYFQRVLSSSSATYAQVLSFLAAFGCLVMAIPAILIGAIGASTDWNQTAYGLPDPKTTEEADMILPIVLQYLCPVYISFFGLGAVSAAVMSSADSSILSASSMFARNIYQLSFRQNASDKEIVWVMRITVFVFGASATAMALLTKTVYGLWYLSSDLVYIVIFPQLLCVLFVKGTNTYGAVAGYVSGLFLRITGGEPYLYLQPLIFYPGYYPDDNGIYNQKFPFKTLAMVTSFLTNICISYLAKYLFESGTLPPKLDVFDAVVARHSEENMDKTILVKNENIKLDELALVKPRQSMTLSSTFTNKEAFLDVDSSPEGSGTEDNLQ

| Compound | B-score |
| --- | --- |
| C[N+]1(C)CCOC(O)(c2ccc(-c3ccc(C4(O)C[N+](C)(C)CCO4)cc3)cc2)C1 (stereo not given) | -5.22 (active) |
| Cc1nc2ccccn2c1P(=S)(N1CCCCC1)N1CCCCC1 | -6.55 (active) |
| O=C(N/N=C/c1c(O)n(C2CC2)c(=S)[nH]c1=O)c1ccccc1 | inactive |
| O=C(NCC(c1cccnc1)N1CCN(c2ccccc2)CC1)Oc1ccccc1 (stereo not given) | inactive |
| COc1ccc(N2C(=O)/C(=C/c3ccco3)C(=O)NC2=S)cc1 | inactive |
| COc1ccccc1N1CCN(C(CNC(=O)Oc2ccccc2)c2cccnc2)CC1 (stereo not given) | -6.58 (active) |
| COc1ccc(CNCCc2c[nH]c3ccccc23)cc1OC | inactive |
| C=CCN1C(=O)NC(=O)/C(=C/c2ccc(OCC(=O)Nc3ccc(C)cc3)cc2)C1=O | inactive |
| COC(=O)C1=C(c2cc3ccccc3s2)C[C@@H]2CC[C@H]1N2C(=O)NC(C)C | inactive |
| COC(=O)C1=C(c2ccccc2)C[C@@H]2CC[C@H]1N2C(=O)NCc1ccco1 | inactive |
| COC(=O)C(c1ccccc1)N1CCCCCC1 (stereo not given) | inactive |
| C/C(=N/O)c1ccc2ccc3ccccc3c2c1 | inactive |
| COC(=O)C1=C(c2cc3ccccc3s2)C[C@@H]2CC[C@H]1N2C(=O)NCc1cccc2ccccc12 | inactive |
| COc1ccc2c(c1)[C@]13CCCCC1C(C2)N(C)CC3 (stereo not given in full) | inactive |
| CC[C@H]1CC2CN3CCc4c([nH]c5ccccc45)C(C(=O)OC)(C2)C13 (stereo not given in full) | inactive |
